Data published in PubChem BioAssay AID540317 (National Center for Advancing Translational Sciences (NCATS), 2011).
Out of some 390,000 compounds screened, about 2,200 (0.56%) were called active. About 3% were inconclusive and are not listed. The sample holds actives, similar compounds and a random draw of the others, so the mix is not that of the screen. Calls come from the whole dose curve; as a rule, active = well fitted inhibition curve with a large enough effect; inconclusive = small, poorly fitted or top-dose-only effect; inactive = no such curve, though single readings can be large or run the other way.

molecular target: Chromobox protein homolog 1 (Homo sapiens) (UniProt P83916); experiment: HTS for Inhibitors of HP1-beta Chromodomain Interactions with Methylated Histone Tails; settings: AlphaScreen HP1-beta / biotin-H3K9me3 peptide binding; series mostly up to 114 µM; activity change, negative = inhibition: at the top concentration; note: nearly all actives have a fitted effect of over 70% in size
Procedure, shortened: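 HP1-beta protein (50 nM final) preincubated 30 min at room temperature with biotinylated H3(1-18)K9me3 peptide (50 nM) in PBS pH 7.4, 0.01% Tween-20, then compound added for 30 min. AlphaScreen streptavidin donor/nickel chelate acceptor beads (10 ug/mL final), 30 min dark, luminescence read.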
Potency is the fitted concentration of half-maximal effect.

Chromobox protein homolog 1 (Homo sapiens), sequence (P83916 whole entry, looked up): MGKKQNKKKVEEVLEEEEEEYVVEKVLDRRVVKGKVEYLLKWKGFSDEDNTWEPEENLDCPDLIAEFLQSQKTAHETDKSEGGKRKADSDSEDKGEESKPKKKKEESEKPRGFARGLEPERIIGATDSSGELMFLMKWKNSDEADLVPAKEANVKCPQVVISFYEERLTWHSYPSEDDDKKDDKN

Activity change, negative = inhibition, inactive:
CCN(C(=O)CSc1nnc(C)n2c1cc1occc12)c1ccccc1 21.5%
CCC(=O)N1CCc2cc(S(=O)(=O)NC(CC(C)C)C(=O)NCCc3cccc(C)c3)ccc21 (centres undefined) 37.5%
COc1cc(/C=C/C(=O)O)cc(S(=O)(=O)Nc2ccccc2C(=O)NCCc2ccccc2)c1OC 4.3%
O=S(=O)(c1ccc(Cl)cc1)c1nnn2c1nc(NC1CCCC1)c1sccc12 20.5%
Cc1ccc(CNC(=O)C2(C(F)(F)F)C/C(=C\CCO)CCCO2)o1 (centres undefined) 49.9%
Cc1ccc2c(c1)N(C(=O)Nc1ccc(Br)cc1F)CCO2 11.8%
O=C(NCCc1ccccc1)c1cnc2sc(N3CCCC3)nn2c1=O -3.36%
Cc1ccccc1CSc1nc(-c2ccccc2)nc2c1Cc1c(CO)cnc(C)c1O2 58.3%
COCCCn1c(SCC(=O)NC2CCCC2)nnc1-c1ccccc1 52.1%
COc1ccc(-c2nn3c(-c4ccc(OC)cc4)nnc3c3ccccc23)cc1 33.3%
O=C(Nc1ccccc1Br)c1cc(CN2CCCC2)on1 13.6%
O=C(CCNC(=O)c1ccc([N+](=O)[O-])cc1)NC1CCCCC1 -12.6%
COc1ccc(CCC(=O)NCCc2csc(-c3ccc(Cl)cc3)n2)cc1 9.83% [at 57 µM]
COc1ccc(C2CC(=O)N(Cc3ccccc3C)c3c2c(C)nn3-c2nc(C)cc(C)n2)c(OC)c1 (centres undefined) 39.1%
COc1cccc(N2CC(NC(=O)/C=C\c3ccccc3)CC2=O)c1 (centres undefined) 5.02%
CCN(CC)Cc1nc2sc(C)c(C)c2c(=O)[nH]1 28.7%
O=C(NC1CC(=O)N(c2ccc(F)cc2)C1)C1CCCCC1 (centres undefined) -6.51%
CC1CCN(C(=S)c2cccc(O)c2)CC1 -6.99%
CCCCNC(=S)N/N=C1\CCCCc2ccccc21 -0.0404%
COc1ccc(C(=O)CSc2c(C(C)C)cnc3c2c(=O)n(C)c(=O)n3C)cc1 28.3% [at 57 µM]
O=C(Nc1cccc2cccnc12)c1cccc2c(Br)cccc12 44.8%
COc1ccc(OC)c(NC(=O)CSC2=Nc3ccccc3C3=NC(CC(=O)NCc4ccc(F)cc4)C(=O)N23)c1 (centres undefined) -3.25%
CCn1c2ccccc2c2nnc(N3CCN(c4cc(C)ccc4C)CC3)nc21 20.6%
Cc1ccc(NC(=O)C(Cc2ccccc2)NS(=O)(=O)c2ccc3c(c2)oc(=O)n3C)cc1C (centres undefined) 28%
CC1CCN(C(=O)c2ccc3c(c2)NC(=O)CN3)CC1 22.1%
COc1ccc(Cl)cc1S(=O)(=O)N1CCC(c2ccncc2)CC1 54.6%
CCN1/C(=C\c2ccc3ccccc3[n+]2CC)Sc2cc(C)ccc21 -18.2%
COc1ccc(-c2nc3scc(CCNS(=O)(=O)c4cc(F)ccc4OC)n3n2)cc1OC -5.93%
CCN(C(=O)Cn1cnc2sc(C)c(S(=O)(=O)N3CCN(c4ncccn4)CC3)c2c1=O)c1ccccc1F 46.6%
CCCCSc1ncnc2c1sc1nc(N3CCOCC3)c3c(c12)CCCC3 44.3%
CCC(=O)Nc1cccc(C(=O)OCc2cc(=O)n3nc(CC)sc3n2)c1 27.5%
COc1ccc(NC(=O)CSc2nc3ncccc3[nH]2)c(OC)c1 58.9%
COC(=O)c1ccccc1NS(=O)(=O)c1ccc2c(c1)CCCN2C(C)=O 21.1%
CC(C)(C)c1ccc(/C=C/C(=O)NC2CCS(=O)(=O)C2)cc1 (centres undefined) 25.9%
CCn1c(SCC(=O)NC2CC2)nnc1-c1ccncc1 17.1%
C=C1CCN(Cc2ccc(OC)cc2)S(=O)(=O)c2ccccc21 15.4%
COc1ccc(/C=C2/C(=O)OCc3cc(OC)c(OC)cc32)c(OC)c1 1.57%
CCOC(=O)C1Nc2ccc(C(F)(F)F)cc2C2C=CCC12 (centres undefined) -23%
CCCCC(=O)OC1=CN(Cc2ccccc2)S(=O)(=O)c2ccccc21 107%
CCCn1c2ccccc2c2cnn(CC(=O)N(C)c3ccccc3CC)c(=O)c21 -12.7%
CCOC(=O)c1c(C)oc2nc(C)nc(Nc3ccc(CC)cc3)c12 31.5%
CN(Cc1ccccc1)C(=O)c1cn(C)c2ccc(S(=O)(=O)N(C)C3CCCCC3)cc2c1=O 28.9%
CCc1ccc(NC(=O)CN2C(=O)CCSc3ccc(S(=O)(=O)N4CCCC4)cc32)cc1 18.2% [at 57 µM]
Nc1ncc(S(=O)(=O)Nc2ccc(OC(F)(F)F)cc2)cn1 25% [at 57 µM]
NS(=O)(=O)c1ccc(NC(=O)CSc2nnc3c(n2)[nH]c2ccccc23)cc1 58.7%
COc1ccc(S(=O)(=O)Nc2cc3c(C(=O)OC(C)C)c(C)oc3c3ccccc23)cc1 11.2%
Cc1ccc(Cc2nc3ccccc3nc2SCC(=O)Nc2cccc(C(F)(F)F)c2)cc1 24% [at 57 µM]
O=C(CSc1nc(-c2cccc(F)c2)[nH]c1-c1ccccc1)Nc1ccc2c(c1)OCO2 -8.38%
Cc1ccc(CNC(=O)CCc2c(C)nn(-c3ccc(N4CCCC4)nn3)c2C)cc1 134%
O=C(Cn1ncn2nc(-c3cccs3)cc2c1=O)NCc1cccc(Br)c1 38.2%
Cc1ccc(CNC(=O)CSc2c(C)cnc3c2c(=O)n(C)c(=O)n3C)cc1 31.3%
COc1ccc2c(c1)CCc1c(C(=O)Nc3cc(C)ccc3O)noc1-2 27.4%
Nc1[nH][nH]c(=O)c1N=Nc1ccc2c(c1)OCO2 3.77%
COc1ccc(NC(=O)c2sc3nc[nH]c(=O)c3c2C)cc1 15.5% [at 57 µM]
CCCN1CCN(CCCNC(=O)Cn2nc(CC)n3c(cc4occc43)c2=O)CC1 29.7%
CCOC(=O)c1cc2c(=O)n3ccccc3nc2n(CC2CCCO2)c1=NC(=O)c1ccccc1F (centres undefined) 33.6%
O=S(=O)(NCCS(=O)(=O)N1CCN(c2ccccc2)CC1)c1ccc(Cl)cc1 22.9% [at 57 µM]
Cc1cccc(C)c1-n1ncc(C(=O)NCCCN2CCCCC2)c1C1CCN(C(=O)OC(C)(C)C)CC1 45.8%
CC(Sc1oc(-c2ccco2)nc1S(=O)(=O)c1ccc(Br)cc1)c1ccccc1 (centres undefined) 5.19%
COc1ccc(S(=O)(=O)c2c(Nc3cccc(Cl)c3)sc(C(=O)c3ccccc3)c2N)cc1 11.4%
CCOc1ccc(NC(=S)NC(=O)/C=C/c2ccc(OC)cc2)c([N+](=O)[O-])c1 -2.89%
Cc1ccc(CN2COc3cc(C)c4c(oc(=O)c5ccccc54)c3C2)cc1 32.2%
COc1ccc(C2CC(O)(c3ccccc3)Oc3cc(C)cc(C)c32)cc1 (centres undefined) 36.4%
CCOc1ccc(Nc2nc(Cc3nnc(SCC(=O)NC4CCCC4)n3C)cs2)cc1 14.3%
CC(=O)OCC(NC(=O)C(Cc1ccccc1)NC(=O)OC(C)(C)C)C1OC(n2ccc(=O)[nH]c2=O)C(OC(C)=O)C1OC(C)=O (centres undefined) 30.5%
COC(=O)c1ccc(NC(=O)CSc2n[nH]c(-c3ccccc3)n2)cc1 32.5% [at 57 µM]
COc1ccccc1-c1cc(C(F)(F)F)nc(S(=O)(=O)CCCC(=O)Nc2ccc(F)cc2F)n1 62.8%
Cc1ccc(S(=O)(=O)N2CCN(c3nc(-n4cnc5ccccc54)nc4ccccc34)CC2)cc1 5.58%
CC(C)Cn1c(=O)c2ccccc2n2c(CCC(=O)N3CCN(c4cccc(Cl)c4)CC3)nnc12 19.7%
COc1ccc(C(=O)Nc2nonc2-c2ccc(OC)c(OC)c2)cc1Cl 29.6%
CCCN1CCC(=O)N(C(CSc2ccc(OC)cc2)Cc2ccccc2)CC1 (centres undefined) 30.4%
OCCN1CCOCCOCCN(CCO)CCN(CCO)CC1 48.4%
CCOCCCNC(=O)c1c(NC(=O)Cc2coc3c(C)c(C)ccc23)sc2c1CCC2 18%
COc1ccc(Cl)cc1NC(=O)CN(C)CC(=O)Nc1ccc2c(c1)OCO2 26.1%
Cc1ccc(C(=O)CC2(O)C(=O)N(CCc3ccccc3)c3ccc(Br)cc32)cc1 (centres undefined) 7.9%
Cc1nn(C)cc1/C=C1\CCC/C(=C\c2cn(C)nc2C)C1=O 12.7%
CCOc1ccc(S(=O)(=O)NCCC(=O)NCC2CCCO2)cc1 (centres undefined) 27.3%
CCCCN1C(=O)/C(=C(/C#N)C(N)=O)c2ccccc21 23.7%
O=C(NCCc1ccc(Cl)cc1)C1CCCN1C(=O)NCc1ccccc1 (centres undefined) 26.5%
CCOc1ccc(NC(=O)c2ncoc2-c2ccco2)cc1 -8%
CCOC(=O)c1ccc(NC(=O)c2c(NCc3cccs3)sc3c2CCCC3)cc1 -7.25%

Potency, active:
CC(=O)N1CC[n+]2c(-c3ccc([N+](=O)[O-])cc3)csc21 10 µM
COCCNC(=O)Nc1ccc2nc(-c3ccco3)c(-c3ccco3)nc2c1 8.91 µM
COCCCn1c(Cc2csc(Nc3cccc(Cl)c3)n2)nnc1SCC(=O)OC1CCCCC1 50.1 µM
CCOc1cccc2c1N[C@@H](c1ccc(C(=O)O)cc1)[C@H]1CC=C[C@@H]21 35.5 µM
Cc1cc(C=O)c(C)n1-c1ccc(NC2CCCCC2)c([N+](=O)[O-])c1 25.1 µM
COc1ccc(N2CCN(Cc3ccc(Br)s3)CC2)cc1 17.8 µM
O=C(CN1CCN(c2ccc(O)cc2)CC1)Nc1cc(S(=O)(=O)N2CCOCC2)ccc1Cl 79.4 µM
O=C(CN1CCN(c2ccc(O)cc2)CC1)Nc1ccc(-c2ccccc2)cc1 79.4 µM
FC(F)(F)C1CCCN(c2nsc3ccccc23)C1 (centres undefined) 3.16 µM
CC1CCCCC1NC(=O)CSc1nnc(-c2ccncc2)n1CCCN(C)C (centres undefined) 28.2 µM
Nc1ccc2[nH]c(=S)sc2c1 28.2 µM
O=c1ccc2c(-c3ccccc3S(=O)(=O)O)c3ccc(O)c(O)c3oc-2c1O 1 µM
CSc1nnc(SCc2nc3sc(C(=O)O)c(C)c3c(=O)[nH]2)s1 50.1 µM
CCc1cccc(C)c1Nc1c(-c2ccc(N(C)C)cc2)nc2ncccn12 17.8 µM
O=c1[nH]c2ccccc2n2c(-c3ccccc3)nnc12 5.62 µM
NC1=NOC(=O)C1C1CCCCC1 (centres undefined) 5.01 µM
COc1ccc(/C=C2/C(=O)N(c3ccccc3)N=C2C)c(OC)c1 12.6 µM
O=C(O)C(c1ccccc1)N1C(=O)/C(=C\c2ccc(-c3cccc(Cl)c3)o2)SC1=S (centres undefined) 39.8 µM
